# “And” between values parts separate entries of the source, which are not always exact repeats. Equal entries are not always repeated.
# Tested on: Neuro-2a
# Experiment: neurite formation score, plate-normalized to DMSO control mean 5.04 (score (0-8 scale)); higher = more or longer neurites
# Conditions: 1 µM
# Description: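 Neuro-2a mouse neuroblastoma cells in PLL-coated 96-well plates were pre-treated for 1 h in DMEM(+) with each kinase inhibitor at 1 µM, then switched to serum-free DMEM(-) with inhibitor to induce neurite outgrowth and fixed about 2-3 h later. Three blinded observers scored neurite formation from 0 (no neurites) to 8 (long neurites on almost all cells).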
row,SMILES,neurite formation score
1,CCOc1cc2ncc(C#N)c(Nc3ccc(F)c(Cl)c3)c2cc1NC(=O)/C=C/CN(C)C [Pelitinib (EKB-569)],3.91
2,Cc1cc(Nc2ncc(Cl)c(Nc3ccccc3S(=O)(=O)C(C)C)n2)c(OC(C)C)cc1C1CCNCC1,4.24
3,C=CCc1ccc(O)c(-c2ccc(O)c(CC=C)c2)c1 [Honokiol],4.47
4,O=C(c1ccc(F)c(F)c1Nc1ccc(I)cc1F)N1CC(O)([C@@H]2CCCCN2)C1 [Cobimetinib],3.24
5,COc1cc2c(Oc3ccc(NC(=O)C4(C(=O)Nc5ccc(F)cc5)CC4)cc3F)ccnc2cc1OCCCN1CCOCC1,3.24
6,N#CC(=C(/N)Sc1ccccc1N)/C(C#N)=C(\N)Sc1ccccc1N,4.57
7,CC(C)CC(=O)Nc1n[nH]c2c1CN(C(=O)C1CCN(C)CC1)C2(C)C,4.57
8,C=CC(=O)N1CCC(Oc2cc3c(Nc4ccc(Cl)c(Cl)c4F)ncnc3cc2OC)CC1 [Poziotinib],4.14
9,Cc1c(F)cc(C(=O)NC2CC2)cc1-c1ccc(C(=O)NCC(C)(C)C)cn1 [Losmapimod],5.21
10,CC(C)(C)c1nc(-c2cccc(NS(=O)(=O)c3c(F)cccc3F)c2F)c(-c2ccnc(N)n2)s1,5.02 and 5.29
11,C[C@@H](Oc1cc(-n2cnc3ccc(CN4CCN(C)CC4)cc32)sc1C(N)=O)c1ccccc1C(F)(F)F,4.29
12,N#CCNC(=O)c1ccc(-c2ccnc(Nc3ccc(N4CCOCC4)cc3)n2)cc1,4.69
13,Cc1cc(CS(=O)(=O)c2ccccc2)cc(OCc2ccc(CN3CCC[C@@H]3CO)cc2)c1,4.69
